A short description of assay [1]: qHTS Assay for Identifying Gametocytocidal Compounds (AID 743244).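 For max response: actives lower the fluorescent signal which means gametocytes are killed.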 Note: potency is the fitted concentration of half-maximal effect. Conditions: P. falciparum 3D7 stage III-V gametocytes, alamarBlue, 72 h; max response: active compounds read low. The procedure, abridged:
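Stage III–V gametocytes of P. falciparum 3D7 were seeded at 20,000 cells/well onto pre-dispensed compounds. After 72 h, 37 °C, 5% CO2, alamarBlue was added for another 24 h.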

Assay [2] can be described thus: qHTS assay to identify small molecule inhibitors of chordoma cells - UCH-1 (AID 1259355). Note: nearly all actives have a fitted effect of over 55% in size. Note: potency is the fitted concentration of half-maximal effect; series mostly up to about 46 µM. The procedure, abridged: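 Screening used approved and investigational drugs in 15-point titration against 800 seeded cells per well. A fixed combination of auranofin with camptothecin, doxorubicin, rubitecan and topotecan followed compound addition, and growth was scored by CellTiter-Glo after 48hr.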
(In general: Quantitative high-throughput screening tests each substance at several concentrations.)

Assay [3] can be described thus: qHTS assay to identify small molecule inhibitors of chordoma cells - UCH-2 (AID 1259356). Note: potency is the fitted concentration of half-maximal effect.
A short description of assay [4]: P-glycoprotein substrates identified in KB-8-5-11 adenocarcinoma cell line, qHTS therapeutic library screen (AID 1346987). Note: nearly all actives have a fitted effect of over 65% in size. Note: potency is the fitted concentration of half-maximal effect. As to conditions: outcome: dose series up to 44.5 µM unless noted. The procedure, abridged: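 Human cervical adenocarcinoma KB-8-5-11 cells, selected in colchicine to over-express P-gp and assayed without it, were exposed for 72 h to titrated compounds. An ATP-based luminescent viability signal gave AC50.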

Assay [5] in a line: qHTS assay for cell viability of HEK293 cells (AID 743288). Note: nearly all actives have a fitted effect of over 50% in size. As to conditions: ATP luminescence (CellTiter-Glo), 18 h; max response: active compounds read low. The procedure, abridged: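 Steps: plate 2,000 parental HEK293 cells per well; incubate ≥5 h, 37 C; add compounds in DMSO; incubate 18 h, 37 C; add CellTiter-Glo; wait 30 min at room temperature; read luminescence.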
Assay [6] is described as follows: qHTS assay for cell viability of the p53RE-bla HCT-116 cell line (AID 743292). Note: nearly all actives have a fitted effect of over 55% in size. The procedure, abridged: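 ATP-based luminescence, 16 h compound exposure at 37 C, p53RE-bla HCT-116 cells at 4,000/well.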

Where “and” joins values, the source holds several entries; their conditions need not be identical. Equal entries are not always repeated. Records with an inconclusive call do not appear. A number with no mark means an inactive call. Calls of active or inactive are those of the source. Calls come from the whole dose curve; as a rule, active = well fitted curve in the direction sought with a large enough effect; inconclusive = small, poorly fitted or top-dose-only effect, or another doubt; inactive = no such curve, though single readings can be large; an effect the other way counts as inactive or inconclusive.
% is set by controls: 0 for no effect and ±100 for the full control effect.

As to `CCCc1ccc(C(=O)O)cc1`, the max response in assay [1] is 0.792%. Besides, the Potency result in assay [2], in assay [3] and in assay [4] was “inactive” throughout.
Consider `COc1cc2c(cc1OC)[C@@H](Cc1cc(OC)c(OC)c(OC)c1)[N+](C)(CCCOC(=O)CC/C=C/CCC(=O)OCCC[N+]1(C)CCc3cc(OC)c(OC)cc3[C@H]1Cc1cc(OC)c(OC)c(OC)c1)CC2` (stereo partly drawn), for which, in assay [1], the max response was 7.25% and 6.59%. Also, the Potency entry in assay [2], in assay [3] and in assay [4] was “inactive” in each case.
Take `COc1cc(C)c(/C=C/C(C)=C/C=C/C(C)=C/C(=O)O)c(C)c1C`: the max response in assay [1] was 1.95%. For the same compound, the Potency entry in assay [2], in assay [3] and in assay [4] was “inactive” in each case.
`Cc1cc(O)c2c(c1)O[C@@]1(C)CC[C@H]3C(C)(C)CCCC34CO[C@@H]2[C@H]41` (stereo partly drawn): in assay [1], the max response was 20.1%. The Potency result in assay [2], in assay [3] and in assay [4] was “inactive” in each case.
As for `c1ccc2c(c1)OCC(CN1CCCCC1)O2` (stereo not drawn), in assay [1], the max response is -2.04%. Besides, the Potency result in assay [2], in assay [3] and in assay [4] was “inactive” throughout.
As to `CC(C)CN(C[C@@H](OP(=O)(O)O)[C@H](Cc1ccccc1)NC(=O)O[C@H]1CCOC1)S(=O)(=O)c1ccc(N)cc1`, the max response in assay [1] is -7.76%. Further, the Potency entry in assay [2], in assay [3] and in assay [4] was “inactive” in each case.
On to `Cc1cc(C(=O)NCCc2ccc(S(=O)(=O)NC(=O)NN3CCCCCC3)cc2)no1`, for which the max response in assay [1] was 4.46%. Also, the Potency result in assay [2], in assay [3] and in assay [4] was “inactive” each time.
`NC[C@@H]1CC[C@@H](N)[C@@H](O[C@H]2[C@H](O)[C@@H](O[C@H]3O[C@H](CO)[C@@H](O)[C@H](N)[C@H]3O)[C@H](N)C[C@@H]2N)O1`: the max response in assay [1] was 4.25%. Besides, the Potency result in assay [2], in assay [3] and in assay [4] was “inactive” throughout.
Regarding `O=S(=O)(O)CCCS(=O)(=O)O`, the max response in assay [1] was 2.64%. For the same compound, the Potency result in assay [2], in assay [3] and in assay [4] was “inactive” each time.
Consider `CO/N=C(\C(=O)N[C@@H]1C(=O)N2C(C(=O)[O-])=C(C[n+]3cccc4c3CCC4)CS[C@H]12)c1csc(N)n1`, for which the max response in assay [1] is 15.5%. Further, the Potency result in assay [2], in assay [3] and in assay [4] was “inactive” each time.
For the compound `CC1=CC(=C(c2ccc(N)cc2)c2ccc(N)cc2)C=CC1=N`, the Potency in assay [1] is 7.94 µM (active); in assay [2], 15.8 µM (active); in assay [3], 14.6 µM (active); in assay [4], 14.6 µM (active).
For `OC/C=C/c1ccccc1`, the max response in assay [1] was 2.6%. The Potency entry in assay [2], in assay [3] and in assay [4] was “inactive” in each case.
In the case of `O=C(NCCNCC(O)COc1ccc(O)cc1)N1CCOCC1` (stereo not drawn), in assay [1], the max response was -13.8%. Also, the Potency entry in assay [2], in assay [3] and in assay [4] was “inactive” each time.
As to `CC(C)C[C@@H](NC(=O)[C@@H](O)[C@H](N)Cc1ccccc1)C(=O)O`, the max response in assay [1] is 1.84%. Moreover, the Potency entry in assay [2], in assay [3] and in assay [4] was “inactive” each time.
In the case of `CC(C)(C)C(=O)OCC(=O)[C@H]1CC[C@H]2[C@@H]3CCC4=CC(=O)CC[C@]4(C)[C@H]3CC[C@]12C`, the max response in assay [1] is 6.08%. The Potency entry in assay [2], in assay [3] and in assay [4] was “inactive” throughout.
With `FCOC(C(F)(F)F)C(F)(F)F`, the max response in assay [1] is -7.47%. Also, the Potency result in assay [2], in assay [3] and in assay [4] was “inactive” in each case.
With `CCCCC[C@H](O)/C=C/[C@@H]1[C@H]2C/C(=C/CCCC(=O)O)O[C@H]2C[C@H]1O`, in assay [1], the max response was 18.5%. Further, the Potency entry in assay [2], in assay [3] and in assay [4] was “inactive” throughout.
Consider `CCN(CC)CCOc1ccccc1OC`, for which the max response in assay [1] is -0.561%. Further, the Potency result in assay [2], in assay [3] and in assay [4] was “inactive” throughout.
For the compound `CO/N=C(\C(=O)N[C@@H]1C(=O)N2C(C(=O)O)=C(CSc3nc(C)c(CC(=O)O)s3)CS[C@H]12)c1csc(N)n1`, the max response in assay [1] was 4.68%. Moreover, the Potency entry in assay [2], in assay [3] and in assay [4] was “inactive” throughout.
Regarding `CC(C)CCC[C@@H](C)[C@H]1CC[C@H]2[C@@H]3CC[C@@H]4C[C@H](O)CC[C@]4(C)[C@H]3CC[C@]12C`, the max response in assay [1] was -3.57%. Further, the Potency result in assay [2], in assay [3] and in assay [4] was “inactive” each time.
On to `COC1[C@@H](O[C@@H]2O[C@H](C)[C@@H](O[C@H]3C[C@@](C)(O)[C@H](OC(=O)CC(C)C)[C@H](C)O3)[C@H](N(C)C)[C@H]2O)[C@@H](CC=O)C[C@@H](C)[C@@H](O)/C=C/C=C/C[C@@H](C)OC(=O)C[C@H]1OC(C)=O` (stereo partly drawn), for which the max response in assay [1] is 6%. Moreover, the Potency result in assay [2], in assay [3] and in assay [4] was “inactive” in each case.
Regarding `CC(C)(O/N=C(\C(=O)N[C@@H]1C(=O)N2C(C(=O)[O-])=C(C[n+]3ccccc3)CS[C@H]12)c1csc(N)n1)C(=O)O`, the max response in assay [1] was 20.4%. Besides, the Potency result in assay [2], in assay [3] and in assay [4] was “inactive” throughout.
As to `C[C@]12CC[C@@H]3c4ccc(O)cc4CC[C@H]3[C@@H]1CC[C@@H]2OP(=O)(O)O`, the max response in assay [1] is -0.293%. Moreover, the Potency entry in assay [2] and in assay [3] was “inactive” each time. Besides, the Potency in assay [4] was 20.6 µM (active).
Take `C[S+](C)CCC(N)C(=O)O` (stereo not drawn): in assay [1], the max response is 3.96%. Besides, the Potency entry in assay [2], in assay [3] and in assay [4] was “inactive” in each case.
Turning to `N=C(N)c1ccc(/C=C/c2ccc(C(=N)N)cc2O)cc1`, in assay [1], the max response is 21.7%. The Potency result in assay [2] and in assay [3] was “inactive” each time. For the same compound, the Potency in assay [4] was 18.4 µM (active).
On to `CC(C)O`, for which the values for the max response in assay [1] and in assay [5] were 0.211% and -16.4%, respectively. Also, the compound was classed as inactive in assay [6]. In addition, the Potency result in assay [2], in assay [3] and in assay [4] was “inactive” each time.
On to `Cc1ccc(S(=O)(=O)NCl)cc1`, for which the max response in assay [1] was 4.72%; in assay [5] it was -7.16%. In addition, in assay [6], the compound was classed as inactive. Besides, the Potency result in assay [2], in assay [3] and in assay [4] was “inactive” in each case.
Consider `CC(C)CCCCCCc1ccc(O)cc1`, for which the max response in assay [1] is 9.95%; in assay [5] it was -15.7%. Also, in assay [6], the outcome was inactive. Also, the Potency entry in assay [2], in assay [3] and in assay [4] was “inactive” each time.
